Measurements: PubChem BioAssay AID1159580 (chemical genetic matrix, 2015)
Screen size: about 5,500 compounds; about 2,000 (36%) were called active. Another 18% or so got no clear call; they are omitted. Rule as the data show it: active = normalized growth mostly below about 0.91 (no sharp cut-off); inconclusive = no clear call, values can overlap the other calls; inactive = mostly above about 0.92. This is one part of the list.

Test: chemical genetic growth profiling, strain panel (AID 1159580);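 also: tested at 20 µM; growth read once vehicle control cultures reached saturation at 30 °C; 1 = growth at the plate median or of vehicle wells; lower values mean less growth of the strain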
Conditions: S. cerevisiae deletion strains, growth OD

Measured: normalized growth

O=S(=O)(O)O
inactive: locus YAL021C, strain ccr4, hits give low values 0.973 | locus YAL026C, strain drs2, hits give low values 0.983 | locus YAL030W, strain snc1, hits give low values 0.985 | locus YBL061C, strain skt5, hits give low values 0.975 | locus YBR009C, strain hhf1, hits give low values 0.991 | locus YBR023C, strain chs3, hits give low values 0.98 | locus YBR171W, strain sec66, hits give low values 0.961 | locus YBR231C, strain swc5, hits give low values 0.976 | locus YBR279W, strain paf1, hits give low values 0.985 | locus YCL011C, strain gbp2, hits give low values 0.965 | locus YCL016C, strain dcc1, hits give low values 0.981 | locus YCL061C, strain MRC1, hits give low values 0.993 | locus YCL069W, strain vba3, hits give low values 0.969 | locus YCR088W, strain abp1, hits give low values 0.956 | locus YDL005C, strain med2, hits give low values 0.954 | locus YDL040C, strain nat1, hits give low values 0.988 | locus YDR001C, strain nth1, hits give low values 0.987 | locus YDR069C, strain doa4, hits give low values 0.964 | locus YDR137W, strain rgp1, hits give low values 1.01 | locus YDR159W, strain sac3, hits give low values 0.985 | locus YDR195W, strain ref2 1 | locus YDR297W, strain sur2, hits give low values 0.976 | locus YDR334W, strain swr1, hits give low values 0.976 | locus YDR335W, strain msn5, hits give low values 0.978 | locus YDR392W, strain spt3, hits give low values 0.914 | locus YEL003W, strain gim4, hits give low values 0.988 | locus YEL037C, strain rad23, hits give low values 0.969 | locus YEL061C, strain CIN8 (second series), hits give low values 0.971 | locus YER015W, strain faa2, hits give low values 0.975 | locus YER016W, strain bim1, hits give low values 0.983 | locus YER111C, strain swi4, hits give low values 0.967 | locus YER155C, strain BEM2 (second series), hits give low values 0.976 | locus YFR010W, strain ubp6, hits give low values 0.973 | locus YGL167C, strain pmr1, hits give low values 0.973 | locus YGL173C, strain kem1, hits give low values 0.962 | locus YGL227W, strain vid30, hits give low values 0.961 | locus YGL240W, strain doc1, hits give low values 0.982 | locus YGL253W, strain hxk2, hits give low values 0.969 | locus YHR013C, strain ard1, hits give low values 0.96 | locus YHR027C, strain rpn1, hits give low values 0.978 | locus YHR030C, strain SLT2, hits give low values 1.04 | locus YHR079C, strain IRE1, hits give low values 1.06 | locus YHR142W, strain chs7, hits give low values 0.961 | locus YJL092W, strain hpr5, hits give low values 0.95 | locus YJL095W, strain BCK1 (second series), hits give low values 0.981 | locus YJL095W, strain BCK1, hits give low values 1.06 | locus YJL115W, strain asf1, hits give low values 0.981 | locus YJL129C, strain trk1, hits give low values 0.961 | locus YJL154C, strain vps35, hits give low values 0.977 | locus YJL164C, strain tpk1, hits give low values 0.983 | locus YJL166W, strain qcr8, hits give low values 0.977 | locus YJL187C, strain SWE1, hits give low values 0.981 | locus YJR066W, strain TOR1, hits give low values 0.967 | locus YKL160W, strain elf1, hits give low values 0.987 | locus YKR026C, strain gcn3, hits give low values 0.975 | locus YKR091W, strain srl3, hits give low values 0.977 | locus YLL001W, strain dnm1, hits give low values 0.992 | locus YLL026W, hits give low values 0.966 | locus YLL041C, strain sdh2, hits give low values 0.988 | locus YLR027C, strain aat2, hits give low values 0.985 | locus YLR113W, strain HOG1, hits give low values 0.992 | locus YLR221C, strain rsa3, hits give low values 0.979 | locus YLR258W, strain gsy2, hits give low values 0.98 | locus YLR262C, strain YPT6 (second series), hits give low values 1 | locus YLR320W, strain mms22, hits give low values 0.969 | locus YLR342W, strain FKS1, hits give low values 0.955 | locus YLR357W, strain rsc2, hits give low values 0.951 | locus YLR370C, strain arc18, hits give low values 0.965 | locus YLR384C, strain iki3, hits give low values 0.977 | locus YML120C, strain ndi1, hits give low values 0.979 | locus YMR058W, strain fet3, hits give low values 0.985 | locus YMR125W, strain sto1, hits give low values 0.944 | locus YMR129W, hits give low values 0.99 | locus YMR205C, strain PFK2, hits give low values 0.976 | locus YMR231W, strain pep5, hits give low values 0.956 | locus YNL071W, strain lat1, hits give low values 0.959 | locus YNL183C, strain NPR1, hits give low values 0.986 | locus YNL209W, strain ssb2, hits give low values 0.975 | locus YNL248C, strain rpa49, hits give low values 0.978 | locus YNL322C, strain KRE1 (second series), hits give low values 0.966 | locus YNR049C, strain mso1, hits give low values 0.983 | locus YOR001W, strain rrp6, hits give low values 0.964 | locus YOR070C, strain gyp1, hits give low values 0.974 | locus YOR080W, strain dia2, hits give low values 0.968 | locus YOR083W, strain WHI5, hits give low values 0.986 | locus YOR106W, strain vam3, hits give low values 0.934 | locus YOR231W, strain MKK1, hits give low values 1.02 | locus YOR265W, strain rbl2, hits give low values 0.981 | locus YOR270C, strain vph1, hits give low values 1 | locus YOR290C, strain snf2, hits give low values 0.982 | locus YPL051W, strain arl3, hits give low values 0.981 | locus YPL078C, strain atp4, hits give low values 0.982 | locus YPL106C, strain sse1, hits give low values 0.946 | locus YPL240C, strain hsp82, hits give low values 0.957 | locus YPL256C, strain CLN2, hits give low values 1.06
